An excerpt weighted towards active compounds, which were near 2.8% of everything screened.
PI5P4K alpha inh = qHTS for Inhibitors of phosphatidylinositol 5-phosphate 4-kinase (PI5P4K); PI5P4Kalpha enzyme, ADP-Glo luminescence, 60 min; active compounds read low; max response, %; 330,000 compounds, 1.2% hits; active = max response of -50% or lower; inconclusive = between -30% and -50%; inactive = -30% or higher; also: value at the top dose of about 77 µM; % is scaled to controls: 0 for no effect and ±100 for the full control effect
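Quantitative HTS of the MLSMR library against PI5P4Kalpha with substrate. ATP added last at 5 microM final; room temperature, 60 minutes. Remaining ATP depleted, ADP converted and read as luminescence.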
Pol kappa inh-1 = qHTS for Inhibitors of Polymerase Kappa. DNA polymerase kappa (Homo sapiens), Q9UBT6. Potency, µM (highest dose often 107 µM), for the others: top-dose activity, negative = inhibition, actives largely listed as inhibitors. purified Pol kappa, fluorescent DNA synthesis assay, 10 min. 400,000 compounds, 0.53% hits; also: potency is read from the fitted curve at half-maximal effect; % is scaled to controls: 0 for no effect and ±100 for the full control effect
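Here, compound and 10 nM enzyme are combined for 15 min at room temperature; adding 50 nM substrate (final) starts DNA synthesis, tracked by fluorescence at 0 and 10 min against buffer-only wells.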
Pol eta inh-1 = qHTS for Inhibitors of Polymerase Eta; DNA polymerase eta (Homo sapiens), Q9Y253; recombinant Pol eta, fluorescent DNA replication assay; Potency, µM (top dose mostly 114 µM), for the others: at the highest dose activity change, negative = inhibition, most hits filed as inhibitors; 390,000 compounds, 1.2% hits; AID 588591, 2011; also: potency is read from the fitted curve at half-maximal effect; % is scaled to controls: 0 for no effect and ±100 for the full control effect
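Pol eta at 10 nM preincubated with compounds 15 min at room temperature; reaction started with fluorescent substrate (50 nM final) and read kinetically at 0 and 10 min.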
WRN inhibitor = qHTS for Inhibitors of WRN Helicase | WRN helicase unwinding, fluorescent forked duplex, kinetic | Bifunctional 3'-5' exonuclease/ATP-dependent helicase WRN (Homo sapiens), Q14191 | Potency, µM (series often up to 114 µM), for the others: at the top dose activity change, negative = inhibition, hits mostly inhibitors | 360,000 compounds, 0.46% hits | AID 651768, 2012; also: potency is read from the fitted curve at half-maximal effect; % is scaled to controls: 0 for no effect and ±100 for the full control effect; nearly all actives have a fitted effect of over 55% in size
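WRN at 20 nM final was preincubated with compound for 15 min at room temperature; reaction started with 100 nM forked duplex oligonucleotide carrying fluorophore and quencher plus 2 mM ATP (final). Unwinding followed kinetically by red fluorescence (ex 525/em 598 nm).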
POLB inh = qHTS Assay for Inhibitors of DNA Polymerase Beta; Pol beta primer extension/strand displacement, fluorescence kinetic; Potency, µM (highest dose often 114 µM), for inactives: top-dose activity change, negative = inhibition, actives largely listed as inhibitors; 340,000 compounds, 1.3% hits; AID 485314, 2010; also: potency is read from the fitted curve at half-maximal effect; % is scaled to controls: 0 for no effect and ±100 for the full control effect
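Homogeneous kinetic assay of primer extension and strand displacement by 10 nM Pol beta, preincubated 15 min at room temperature with compound before 50 nM substrate (final) was added. Read at 0 and 10 min; four-parameter Hill fit.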
POLI inh = qHTS for Inhibitors of Polymerase Iota; 390,000 compounds, 1% hits; DNA polymerase iota (Homo sapiens), Q9UNA4; Potency, µM (top dose mostly 115 µM), inactives show top-dose activity, negative = inhibition, hits mostly inhibitors; Pol iota fluorescent replication assay, 10 min; also: potency is read from the fitted curve at half-maximal effect
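Pol iota at 10 nM preincubated 15 min with compounds at room temperature; reaction started with fluorescent substrate, 50 nM final. Fluorescence read kinetically at 0 and 10 min; buffer-only wells as negative control.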
GALK inh confirm = Confirmation Assay for Inhibitors of Human Galactokinase (GALK); shares compounds with Pol eta inh-1; AID 2015, 2009; purified GALK, Kinase-Glo ATP depletion luminescence; 150 compounds, 70% hits; Potency, µM (highest dose often 115 µM), for the others: top-dose activity, negative = inhibition, most hits filed as inhibitors
Redox cycling = Confirmatory Assay for Inhibitors of Human Galactokinase (GALK): Phenol-HRP redox assay counterscreen; shares compounds with Pol eta inh-1; Phenol red-HRP H2O2 redox cycling, absorbance 600 nm; Potency, µM (doses to about 115 µM), for the others: at the top dose activity change, negative = H2O2 signal, most hits filed as inhibitors; 150 compounds, 40% hits
HEK293 viability = Secondary Assay for Inhibitors of Human Galactokinase (GALK): HEK-293 Cell Viability Assay; HEK-293 viability, ATP luminescence (CellTiter-Glo), 24/48 h; Potency, µM (doses to about 46.1 µM), for the others: at the top dose activity change, negative = cytotoxicity, usual class: inhibitors; 170 compounds, 10% hits; AID 2547, 2010; shares compounds with Pol eta inh-1; also: potency is read from the fitted curve at half-maximal effect; % is scaled to controls: 0 for no effect and ±100 for the full control effect
Pol kappa inh-2 = qHTS for Inhibitors of Polymerase Kappa: Confirmatory Assay for Cherry-picked Compounds; Potency, µM, actives largely listed as inhibitors; shares compounds with Pol eta inh-1; 920 compounds, 76% hits; AID 720501, 2013; purified Pol-kappa, fluorescent strand-displacement substrate; also: potency is read from the fitted curve at half-maximal effect
Pol eta inh-2 = qHTS for Inhibitors of Polymerase Eta: Confirmatory Assay for Cherry-picked Compounds; 2,600 compounds, 64% hits; AID 720502, 2013; Potency, µM, usual class: inhibitors; shares compounds with Pol eta inh-1; Pol eta primer extension, TAMRA/BHQ fluorescence, 10 min; also: potency is read from the fitted curve at half-maximal effect
Starred values were filed as active, the others as inactive; ? = inconclusive; . = no result shown; [ ] = another dose, or the depositor's remark. Unless noted, calls follow the shape of the dose curve; as a rule, active = well fitted curve in the direction sought with a large enough effect; inconclusive = small, poorly fitted or top-dose-only effect, or another doubt; inactive = no such curve, though single readings can be large; an effect the other way counts as inactive or inconclusive.

SMILES | PI5P4K alpha inh | Pol kappa inh-1 | Pol eta inh-1 | WRN inhibitor | POLB inh | POLI inh | others
Cc1ccc(C)c(N2CCN(c3c(CN4CCCC4)c(=O)oc4ccccc34)CC2)c1 | . | -16.2% | -4.4% | . | 4.1% | 17.6%
Cc1cc(CNC(=O)c2cccc3c2C(=O)c2ccc(-c4ccc(F)cc4OCc4ccccc4)cc2S3(=O)=O)c(C(F)(F)F)o1 | -27.3 | 79.4µM* | 20µM* | -12.2%[11.6 µM] | . | 39.8µM* | Pol eta inh-2=53.6*
Cc1ccc(C(=O)N2CC(=O)NC(=O)C2)cc1 | -4.0 | -4.0% | -0.7% | 1.7% | 14.7% | -2.6%
CCN(C(=O)CCS(=O)(=O)c1cc2c(cc1C)NC(=O)CO2)c1cccc(C)c1 | . | -8.7% | -13.1% | . | 5.9% | -1.9%
Cc1cc(C)cc(NC(=O)CCS(=O)(=O)c2ccc3c(c2)oc(=O)n3C)c1 | . | 2.8% | 3.6% | . | 15.2% | 11.1%
CN1C(=O)S/C(=C\c2ccccc2OCc2ccc(C(=O)O)cc2)C1=O | 4.8 | -7.1% | ? | -12.1% | -1.4% | 19.0%
CC(=O)c1cn(N2CCCCC2)c(=O)[nH]c1=O | -1.0 | -2.8% | 10.2% | 5.6% | 4.2% | -0.1%
CO[C@@]1(NC(=O)C2SC(=C(C(N)=O)C(=O)O)S2)C(=O)N2C(C(=O)O)=C(CSc3nnnn3C)CS[C@@H]21 (stereo partly drawn) | -3.4 | 44.7µM* | -2.0% | -9.4%[11.6 µM] | . | 11.2µM* | Pol eta inh-2=30.1*
O=C(N/N=C/C=C/c1cccc([N+](=O)[O-])c1)C(O)c1ccccc1 (stereo not drawn) | -0.9 | -20.9% | 2.3% | -18.4% | 38.3% | -12.7%
COc1ccc2[nH]c3c(=O)n(CCCN4CCOCC4)cnc3c2c1 | 1.5 | -10.5% | -14.5% | -2.2% | 0.1% | -8.4%
CCCS(=O)(=O)Nc1ccc(Nc2c3ccccc3nc3ccccc23)c(OC)c1 | -0.4 | -9.4% | ? | -35.0% | . | ?
C=CCNC(=O)CN(Cc1ccccc1)S(=O)(=O)c1ccccc1 | -0.7 | -2.3% | -7.7% | 2.8% | 25.4% | 13.2%
COc1ccc(/C=C2\SC(=S)N(CCCC(=O)NNC(=O)c3ccccc3O)C2=O)cc1 | 14.2 | -19.6% | 8.3% | -11.2%[57.1 µM] | 4.4% | 54.9%
Cn1ccc(-c2ccccc2)n1 | 2.5 | -2.6% | -5.9% | -5.6% | 36.4% | 35.1%
CCOc1ccc(Cc2c(C)[nH]c3ccc(C(=O)O)cc3c2=S)cc1 | -17.5 | ? | 50.1µM* | ? | ? | ? | Pol eta inh-2=?
C=CCOc1ccccc1/C=c1\sc2nc(=O)c(C)nn2c1=O | . | 50.1µM* | 28.2µM* | ? | 25.1µM* | 10µM* | Pol kappa inh-2=37.7*;Pol eta inh-2=21.3*
